Common to all, as to assay: DAPPL (digital affinity profiling via proximity ligation, sequencing); 10 mM Tris-HCl pH 7.5, 50 mM NaCl, 1 mM DTT, 4% glycerol, room temperature, 30 min; GST-TFs on glutathione beads, 16-mer random dsDNA library, 0.1% formaldehyde crosslink after washing; high values mean tight binding
The target in assay [1] is T1, FEV (Homo sapiens, UniProt Q99581 1-238).
T1 sequence: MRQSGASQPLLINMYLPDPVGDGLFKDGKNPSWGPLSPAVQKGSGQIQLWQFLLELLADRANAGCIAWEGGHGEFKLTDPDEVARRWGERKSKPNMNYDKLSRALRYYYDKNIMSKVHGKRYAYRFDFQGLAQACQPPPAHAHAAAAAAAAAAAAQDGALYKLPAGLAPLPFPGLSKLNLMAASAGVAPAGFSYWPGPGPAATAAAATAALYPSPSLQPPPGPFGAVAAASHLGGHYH
Conditions: protein: recombinant; tags: N-terminal GST; dsDNA, one strand shown. The essentials: (§1)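 Each value of binding signal is a hexamer's read frequency for a factor divided by the same hexamer's frequency in the tag-only sample. Barcoded, bead-captured GST fusions of human transcription factors made in yeast were pooled with that sample and incubated with 200 nmole of a random double-stranded 16-mer DNA library in Tris/NaCl/DTT/glycerol buffer at room temperature for 30 min. Washing, 0.1% formaldehyde crosslinking, proximity ligation, PCR and Illumina NextSeq500 sequencing followed.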

For assay [2], the target named is ETV5 (Homo sapiens, UniProt P41161 1-510). The following applies: protein: recombinant; tags: N-terminal GST; dsDNA, one strand shown. The method, boiled down: as §1
Sequence of ETV5 (P41161 whole entry): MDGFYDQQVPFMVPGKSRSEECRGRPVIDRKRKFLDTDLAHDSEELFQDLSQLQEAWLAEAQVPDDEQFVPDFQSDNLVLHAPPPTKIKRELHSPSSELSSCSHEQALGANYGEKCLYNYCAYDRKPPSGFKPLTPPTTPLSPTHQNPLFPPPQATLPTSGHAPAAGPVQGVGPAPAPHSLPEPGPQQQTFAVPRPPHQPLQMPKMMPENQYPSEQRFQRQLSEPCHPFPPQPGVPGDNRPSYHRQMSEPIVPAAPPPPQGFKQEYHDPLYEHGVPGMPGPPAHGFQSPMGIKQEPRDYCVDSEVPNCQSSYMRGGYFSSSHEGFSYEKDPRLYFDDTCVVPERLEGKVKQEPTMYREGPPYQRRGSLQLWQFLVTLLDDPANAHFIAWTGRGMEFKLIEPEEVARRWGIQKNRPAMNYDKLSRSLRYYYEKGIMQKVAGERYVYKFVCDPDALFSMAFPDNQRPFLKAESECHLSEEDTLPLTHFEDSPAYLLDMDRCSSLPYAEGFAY
Assay [3] addresses HSF1 (Homo sapiens, UniProt Q00613 1-529). Conditions: protein: recombinant; tags: N-terminal GST; chain copies: 3; dsDNA, one strand shown. The method, boiled down:
as §1

For assay [4], the target named is T2, SPIC (Homo sapiens, UniProt Q8N5J4 1-248).
T2 sequence: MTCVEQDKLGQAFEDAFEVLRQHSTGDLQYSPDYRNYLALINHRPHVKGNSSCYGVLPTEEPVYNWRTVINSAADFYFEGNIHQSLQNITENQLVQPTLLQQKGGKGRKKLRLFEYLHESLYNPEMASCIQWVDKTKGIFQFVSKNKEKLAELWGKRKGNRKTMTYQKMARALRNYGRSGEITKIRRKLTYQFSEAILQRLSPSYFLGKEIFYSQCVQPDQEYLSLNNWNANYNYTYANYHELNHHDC
The following applies: protein: recombinant; tags: N-terminal GST; dsDNA, one strand shown. The method, boiled down: as §1

The target of assay [5] is ELF4 (Homo sapiens, UniProt Q99607 1-663). The following applies: protein: recombinant; tags: N-terminal GST; dsDNA, one strand shown. The method, boiled down:
as §1

In assay [6] the target is T3, ELK4 (Homo sapiens, UniProt P28324-2 1-405).
T3 sequence: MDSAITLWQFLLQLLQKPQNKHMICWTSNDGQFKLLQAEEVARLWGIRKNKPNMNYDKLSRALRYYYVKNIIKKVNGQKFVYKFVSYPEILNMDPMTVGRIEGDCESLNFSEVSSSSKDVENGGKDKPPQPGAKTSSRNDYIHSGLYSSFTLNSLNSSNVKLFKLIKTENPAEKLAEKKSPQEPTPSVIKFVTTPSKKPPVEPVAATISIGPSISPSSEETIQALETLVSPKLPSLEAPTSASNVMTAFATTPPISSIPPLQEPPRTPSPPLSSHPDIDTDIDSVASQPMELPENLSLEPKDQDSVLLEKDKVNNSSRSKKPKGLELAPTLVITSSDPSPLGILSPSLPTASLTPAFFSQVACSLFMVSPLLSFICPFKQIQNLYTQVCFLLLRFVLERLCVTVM
Conditions: protein: recombinant; tags: N-terminal GST; dsDNA, one strand shown. The essentials:
as §1

In assay [7] the target is T4, ETV2 (Homo sapiens, UniProt O00321 1-342).
T4 sequence: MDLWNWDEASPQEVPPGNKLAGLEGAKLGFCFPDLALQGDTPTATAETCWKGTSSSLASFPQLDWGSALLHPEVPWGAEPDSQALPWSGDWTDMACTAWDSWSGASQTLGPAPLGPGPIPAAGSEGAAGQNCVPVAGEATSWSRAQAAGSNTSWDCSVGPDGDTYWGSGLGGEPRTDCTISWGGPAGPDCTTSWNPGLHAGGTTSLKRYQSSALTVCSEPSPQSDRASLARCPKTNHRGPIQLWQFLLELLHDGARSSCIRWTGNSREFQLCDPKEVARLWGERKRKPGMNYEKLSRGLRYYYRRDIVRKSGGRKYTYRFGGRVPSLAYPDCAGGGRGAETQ
The following applies: protein: recombinant; tags: N-terminal GST; dsDNA, one strand shown. The method, boiled down:
as §1

The target of assay [8] is T5, ELF3 (Homo sapiens, UniProt P78545 1-371).
T5 sequence: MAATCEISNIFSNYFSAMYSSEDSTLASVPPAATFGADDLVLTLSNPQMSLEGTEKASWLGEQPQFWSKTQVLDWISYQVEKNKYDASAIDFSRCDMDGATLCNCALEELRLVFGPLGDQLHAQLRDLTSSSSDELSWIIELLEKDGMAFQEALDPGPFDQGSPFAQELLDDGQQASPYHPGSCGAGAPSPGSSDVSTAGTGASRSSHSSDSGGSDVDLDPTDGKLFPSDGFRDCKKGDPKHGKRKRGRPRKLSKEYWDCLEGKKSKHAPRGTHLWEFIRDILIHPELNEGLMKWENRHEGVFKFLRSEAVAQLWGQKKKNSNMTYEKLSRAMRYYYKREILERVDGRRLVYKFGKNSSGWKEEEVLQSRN
The following applies: protein: recombinant; tags: N-terminal GST; dsDNA, one strand shown. The method, boiled down:
as §1

Assay [9] concerns the target CRX (Homo sapiens, UniProt O43186 1-299). The following applies: protein: recombinant; tags: N-terminal GST; dsDNA, one strand shown. The method, boiled down:
as §1

The target of assay [10] is ETV1 (Homo sapiens, UniProt P50549 1-477). The following applies: protein: recombinant; tags: N-terminal GST; dsDNA, one strand shown. The essentials:
as §1

Assay [11] concerns the target T6, ERF (Homo sapiens, UniProt P50548 1-548).
T6 sequence: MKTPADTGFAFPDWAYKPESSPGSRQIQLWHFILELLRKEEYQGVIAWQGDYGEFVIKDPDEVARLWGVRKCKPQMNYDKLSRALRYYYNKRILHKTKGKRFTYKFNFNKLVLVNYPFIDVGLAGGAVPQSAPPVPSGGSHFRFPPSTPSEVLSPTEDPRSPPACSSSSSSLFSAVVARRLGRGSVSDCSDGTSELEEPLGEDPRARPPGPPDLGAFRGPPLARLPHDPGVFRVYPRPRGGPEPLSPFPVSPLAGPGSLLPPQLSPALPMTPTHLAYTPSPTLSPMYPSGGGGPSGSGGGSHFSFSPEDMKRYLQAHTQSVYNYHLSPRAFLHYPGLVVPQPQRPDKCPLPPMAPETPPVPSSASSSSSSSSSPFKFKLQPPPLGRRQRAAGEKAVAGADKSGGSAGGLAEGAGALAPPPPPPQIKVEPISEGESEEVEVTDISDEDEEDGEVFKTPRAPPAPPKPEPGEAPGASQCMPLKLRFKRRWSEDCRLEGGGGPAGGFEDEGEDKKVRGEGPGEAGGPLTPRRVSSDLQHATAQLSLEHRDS
Conditions: protein: recombinant; tags: N-terminal GST; dsDNA, one strand shown. The essentials:
as §1

Assay [12] concerns the target T7, ETV3L (Homo sapiens, UniProt Q6ZN32 1-361).
T7 sequence: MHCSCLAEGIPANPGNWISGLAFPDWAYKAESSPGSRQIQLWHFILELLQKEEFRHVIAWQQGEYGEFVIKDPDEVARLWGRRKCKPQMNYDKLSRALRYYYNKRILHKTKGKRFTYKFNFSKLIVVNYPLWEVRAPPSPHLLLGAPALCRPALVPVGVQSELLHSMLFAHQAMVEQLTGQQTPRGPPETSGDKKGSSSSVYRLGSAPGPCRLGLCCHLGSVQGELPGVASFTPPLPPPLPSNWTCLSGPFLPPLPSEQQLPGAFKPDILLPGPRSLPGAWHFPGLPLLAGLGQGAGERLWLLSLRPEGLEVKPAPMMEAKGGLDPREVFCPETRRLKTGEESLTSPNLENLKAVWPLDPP
The following applies: protein: recombinant; tags: N-terminal GST; dsDNA, one strand shown. The method, boiled down: as §1

Assay [13] concerns the target T8, ETS2 (Homo sapiens, UniProt P15036 1-469).
T8 sequence: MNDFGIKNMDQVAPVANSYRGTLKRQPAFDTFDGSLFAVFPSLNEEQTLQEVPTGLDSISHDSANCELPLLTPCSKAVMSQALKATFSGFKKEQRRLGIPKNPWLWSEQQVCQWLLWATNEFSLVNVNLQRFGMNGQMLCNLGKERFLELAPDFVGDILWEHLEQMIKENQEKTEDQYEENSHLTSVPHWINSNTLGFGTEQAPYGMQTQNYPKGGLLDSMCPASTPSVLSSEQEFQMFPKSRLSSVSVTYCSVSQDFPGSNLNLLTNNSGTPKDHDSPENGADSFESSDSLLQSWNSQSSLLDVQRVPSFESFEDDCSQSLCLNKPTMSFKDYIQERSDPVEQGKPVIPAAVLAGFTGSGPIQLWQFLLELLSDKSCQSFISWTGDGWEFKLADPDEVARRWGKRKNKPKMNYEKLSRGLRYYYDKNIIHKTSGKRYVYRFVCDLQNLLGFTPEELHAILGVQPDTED
The following applies: protein: recombinant; tags: N-terminal GST; dsDNA, one strand shown. The method, boiled down:
as §1

Assay [14] deals with T9, SPDEF (Homo sapiens, UniProt O95238 1-335).
T9 sequence: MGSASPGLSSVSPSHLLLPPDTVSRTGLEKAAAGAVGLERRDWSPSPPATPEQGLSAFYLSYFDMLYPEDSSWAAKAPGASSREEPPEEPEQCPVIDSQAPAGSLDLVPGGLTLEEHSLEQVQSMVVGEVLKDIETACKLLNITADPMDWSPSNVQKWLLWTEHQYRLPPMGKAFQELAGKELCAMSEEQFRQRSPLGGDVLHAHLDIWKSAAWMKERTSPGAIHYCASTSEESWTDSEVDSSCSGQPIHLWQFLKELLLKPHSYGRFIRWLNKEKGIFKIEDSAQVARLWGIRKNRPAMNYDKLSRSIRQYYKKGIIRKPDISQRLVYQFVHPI
The following applies: protein: recombinant; tags: N-terminal GST; dsDNA, one strand shown. The method, boiled down:
as §1

Assay [15] has as its target T10, ETV7 (Homo sapiens, UniProt Q9Y603 1-341).
T10 sequence: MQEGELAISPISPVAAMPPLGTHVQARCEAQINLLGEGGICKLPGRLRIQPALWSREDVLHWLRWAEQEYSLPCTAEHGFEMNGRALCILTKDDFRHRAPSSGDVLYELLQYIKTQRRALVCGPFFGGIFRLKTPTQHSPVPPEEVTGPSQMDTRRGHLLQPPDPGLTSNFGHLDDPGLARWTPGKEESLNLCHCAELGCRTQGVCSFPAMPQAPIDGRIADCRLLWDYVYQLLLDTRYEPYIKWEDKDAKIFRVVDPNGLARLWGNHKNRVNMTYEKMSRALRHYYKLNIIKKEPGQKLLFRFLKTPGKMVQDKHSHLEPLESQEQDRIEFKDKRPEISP
The following applies: protein: recombinant; tags: N-terminal GST; dsDNA, one strand shown. The essentials: as §1

Assay [16] concerns the target T11, ELF5 (Homo sapiens, UniProt Q9UKW6-2 1-255).
T11 sequence: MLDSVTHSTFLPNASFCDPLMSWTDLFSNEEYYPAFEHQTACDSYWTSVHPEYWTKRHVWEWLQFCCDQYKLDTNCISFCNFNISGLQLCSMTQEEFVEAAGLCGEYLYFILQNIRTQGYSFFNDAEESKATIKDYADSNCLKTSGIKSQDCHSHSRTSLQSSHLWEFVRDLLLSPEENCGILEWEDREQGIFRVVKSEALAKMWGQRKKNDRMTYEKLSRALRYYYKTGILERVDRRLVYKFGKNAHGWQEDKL
Conditions: protein: recombinant; tags: N-terminal GST; dsDNA, one strand shown. The method, boiled down:
as §1

Assay [17] has as its target T12, ETV3 (Homo sapiens, UniProt P41162-2 1-143).
T12 sequence: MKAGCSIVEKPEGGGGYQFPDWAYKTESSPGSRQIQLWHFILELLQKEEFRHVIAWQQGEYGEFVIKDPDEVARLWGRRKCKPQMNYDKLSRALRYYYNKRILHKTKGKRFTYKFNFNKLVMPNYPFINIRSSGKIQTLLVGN
Conditions: protein: recombinant; tags: N-terminal GST; dsDNA, one strand shown. The essentials:
as §1

The target of assay [18] is ETV6 (Homo sapiens, UniProt P41212 1-452). The following applies: protein: recombinant; tags: N-terminal GST; dsDNA, one strand shown. The essentials: as §1
Sequence of ETV6 (P41212 whole entry): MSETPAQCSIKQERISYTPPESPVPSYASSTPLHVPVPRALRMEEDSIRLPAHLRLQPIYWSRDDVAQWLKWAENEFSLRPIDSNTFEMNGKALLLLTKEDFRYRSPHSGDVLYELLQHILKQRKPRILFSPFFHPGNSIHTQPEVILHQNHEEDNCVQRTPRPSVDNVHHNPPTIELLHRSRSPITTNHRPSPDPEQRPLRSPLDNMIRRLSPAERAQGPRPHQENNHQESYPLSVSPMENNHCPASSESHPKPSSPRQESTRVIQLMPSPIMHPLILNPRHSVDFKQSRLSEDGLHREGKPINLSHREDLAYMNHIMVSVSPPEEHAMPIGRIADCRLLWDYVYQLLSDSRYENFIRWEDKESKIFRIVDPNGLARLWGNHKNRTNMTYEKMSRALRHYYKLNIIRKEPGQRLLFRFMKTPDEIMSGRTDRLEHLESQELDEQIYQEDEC

Sequence of ETV1 (P50549 whole entry): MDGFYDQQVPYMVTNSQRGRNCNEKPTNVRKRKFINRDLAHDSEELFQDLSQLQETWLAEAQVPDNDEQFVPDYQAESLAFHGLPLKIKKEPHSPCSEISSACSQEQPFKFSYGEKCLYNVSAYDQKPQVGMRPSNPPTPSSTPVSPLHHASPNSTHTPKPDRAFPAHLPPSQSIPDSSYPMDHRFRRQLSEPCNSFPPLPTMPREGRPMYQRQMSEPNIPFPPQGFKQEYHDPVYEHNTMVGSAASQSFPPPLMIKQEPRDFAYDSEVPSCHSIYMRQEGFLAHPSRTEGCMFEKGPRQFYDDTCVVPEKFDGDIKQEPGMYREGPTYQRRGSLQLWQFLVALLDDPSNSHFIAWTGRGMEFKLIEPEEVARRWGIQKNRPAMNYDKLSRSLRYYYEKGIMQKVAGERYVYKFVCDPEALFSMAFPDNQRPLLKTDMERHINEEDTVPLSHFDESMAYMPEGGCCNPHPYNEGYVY
Sequence of CRX (O43186 whole entry): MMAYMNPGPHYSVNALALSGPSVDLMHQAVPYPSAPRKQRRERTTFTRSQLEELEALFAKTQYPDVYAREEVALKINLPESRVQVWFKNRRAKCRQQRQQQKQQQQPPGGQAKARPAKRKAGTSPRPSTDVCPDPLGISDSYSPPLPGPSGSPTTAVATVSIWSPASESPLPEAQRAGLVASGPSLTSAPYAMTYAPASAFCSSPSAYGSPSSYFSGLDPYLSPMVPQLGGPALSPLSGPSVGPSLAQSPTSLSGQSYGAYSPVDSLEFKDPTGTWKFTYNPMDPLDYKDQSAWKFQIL
Sequence of HSF1 (Q00613 whole entry): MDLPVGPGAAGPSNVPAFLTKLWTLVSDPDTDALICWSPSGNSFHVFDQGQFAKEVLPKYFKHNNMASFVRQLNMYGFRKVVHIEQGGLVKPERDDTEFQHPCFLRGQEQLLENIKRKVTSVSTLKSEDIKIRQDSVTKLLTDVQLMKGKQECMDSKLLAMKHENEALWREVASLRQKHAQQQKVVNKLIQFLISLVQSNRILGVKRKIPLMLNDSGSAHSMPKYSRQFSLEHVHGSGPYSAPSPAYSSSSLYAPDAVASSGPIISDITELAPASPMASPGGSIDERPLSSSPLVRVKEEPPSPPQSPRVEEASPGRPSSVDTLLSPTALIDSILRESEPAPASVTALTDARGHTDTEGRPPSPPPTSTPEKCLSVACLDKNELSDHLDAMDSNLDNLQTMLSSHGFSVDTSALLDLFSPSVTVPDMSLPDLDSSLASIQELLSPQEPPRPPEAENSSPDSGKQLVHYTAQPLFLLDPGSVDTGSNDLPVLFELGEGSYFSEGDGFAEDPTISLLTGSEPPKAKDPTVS
Sequence of ELF4 (Q99607 whole entry): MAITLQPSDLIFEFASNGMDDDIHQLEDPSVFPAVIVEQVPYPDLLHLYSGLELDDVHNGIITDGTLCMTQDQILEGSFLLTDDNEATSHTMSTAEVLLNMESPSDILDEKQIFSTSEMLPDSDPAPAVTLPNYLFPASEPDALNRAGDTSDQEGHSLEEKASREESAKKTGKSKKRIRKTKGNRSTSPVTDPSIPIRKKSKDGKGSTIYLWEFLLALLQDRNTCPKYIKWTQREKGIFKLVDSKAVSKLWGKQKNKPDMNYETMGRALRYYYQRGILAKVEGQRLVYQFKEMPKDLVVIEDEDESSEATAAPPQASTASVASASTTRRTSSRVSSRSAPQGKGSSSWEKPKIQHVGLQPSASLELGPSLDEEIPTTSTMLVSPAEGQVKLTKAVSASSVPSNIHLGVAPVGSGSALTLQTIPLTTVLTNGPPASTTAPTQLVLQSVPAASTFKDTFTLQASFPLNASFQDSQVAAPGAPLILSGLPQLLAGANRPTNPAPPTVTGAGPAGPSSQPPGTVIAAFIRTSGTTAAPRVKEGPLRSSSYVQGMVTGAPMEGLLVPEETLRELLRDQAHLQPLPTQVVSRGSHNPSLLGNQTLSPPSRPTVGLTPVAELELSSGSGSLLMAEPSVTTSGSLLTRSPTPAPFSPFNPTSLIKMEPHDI

For ACCCAT, the binding signal in [1] is 1.17 fold enrichment (6-mer frequency, TF over GST control); in assay [2], 1.25 fold enrichment (6-mer frequency, TF over GST control); in assay [3], 1.05 fold enrichment (6-mer frequency, TF over GST control); in [4], 1.15 fold enrichment (6-mer frequency, TF over GST control); in [5], 1.25 fold enrichment (6-mer frequency, TF over GST control); in assay [6], 1.17 fold enrichment (6-mer frequency, TF over GST control). Also, the binding signal in [7] is 1.18 fold enrichment (6-mer frequency, TF over GST control); in [8] it was 1.23 fold enrichment (6-mer frequency, TF over GST control); in assay [9], 1.06 fold enrichment (6-mer frequency, TF over GST control); in [10], 1.19 fold enrichment (6-mer frequency, TF over GST control); in [11], 1.31 fold enrichment (6-mer frequency, TF over GST control); in assay [12], 1.34 fold enrichment (6-mer frequency, TF over GST control). Moreover, the binding signal in assay [13] was 1.37 fold enrichment (6-mer frequency, TF over GST control); in assay [14], 1.21 fold enrichment (6-mer frequency, TF over GST control); in assay [15], 1.37 fold enrichment (6-mer frequency, TF over GST control); in assay [16], 1.24 fold enrichment (6-mer frequency, TF over GST control); in assay [17], 1.25 fold enrichment (6-mer frequency, TF over GST control); in assay [18] it was 1.24 fold enrichment (6-mer frequency, TF over GST control).

For the origin of these results see paper PMC7862700, “An all-to-all approach to the identification of sequence-specific readers for epigenetic DNA modifications on cytosine”.
